Test results as given in ChEMBL document CHEMBL3988442, “University of Dundee, Small-Polar-MMV Screening Library” (2021).
The campaign covered roughly 48,000 compounds. About 13,000 (27%) showed an effect of 50% or more. Some of the results follow.

system: Wolbachia pipientis; assay: Anti-Wolbachia Cell-Based Screen; format: functional; parameters: scale not given: in the data most compounds retested in dose-response had high values; settings: 5 µM

`CN(C)C(=O)CNC(=O)c1cc2c(s1)CCN2S(C)(=O)=O` was tested. Which “Percent Effect” value did it give?
The value was 110.9%.

For `COc1cccc(N2CC3(CCN(c4ccc(C)nn4)C3)CC2=O)c1` (stereo unspecified), which “Percent Effect” value is on record?
The value was 3.863%.

`CCNc1ncc(C(=O)NCCc2csc(-c3ncccn3)n2)cn1` was tested. Which “Percent Effect” value did it give?
Its value is -22.07%.

Which “Percent Effect” value does the source give for `Cc1noc(C)c1CN(C)CCC(=O)N1CCc2sccc2C1` here?
Its value is -7.36%.

How did the “Percent Effect” value turn out when `CC(=O)NCCc1cn(-c2cc(F)ccc2C)cn1` was run?
The value was 0.929%.

With `O=C1CC2(CCN(Cc3ccc(C(F)(F)F)nc3)CC2)CN1` as the molecule, how does the “Percent Effect” value read?
The value was -10.7%.

For `CCCN(C(=O)CN1CCN(CC(C)O)CC1)C1=CCCCC1` (stereo unspecified), which “Percent Effect” value is on record?
The value was -2.912%.

For `Cc1cc(C)n(C2CCN(S(C)(=O)=O)CC2)n1`, which “Percent Effect” value is on record?
The value was 88.3%.

Which “Percent Effect” value does the source give for `CC(C)(C)c1ncc(CNCC2CCCN2c2cccnn2)s1` (stereo unspecified) here?
The value was 130.1%.

For `Cc1cc(C)n(C2CCCN(C(=O)CCOc3cccc(F)c3)C2)n1` (stereo unspecified), which “Percent Effect” value is on record?
The value was 118.8%.

`Cc1nc(-c2ccccc2)sc1CSCCC(N)=O` was tested. Which “Percent Effect” value did it give?
The value was 7.014%.

With `c1ncn(CC2CCCN(Cc3noc(C4CC4)n3)C2)n1` (stereo unspecified) as the molecule, how does the “Percent Effect” value read?
Its value is 115%.

`Cc1cc(C2CCCN(C(=O)c3cnn(C)c3)C2)ccn1` (stereo unspecified) was tested. Which “Percent Effect” value did it give?
Its value is -11.66%.

With `CCc1nnc2n1CCN(Cc1csc(Cc3ccccc3)n1)C2` as the molecule, how does the “Percent Effect” value read?
The value was 110.3%.

Which “Percent Effect” value does the source give for `O=C(c1cnc(O)cn1)N1C[C@@H]2CC[C@H](C1)N(Cc1ccccc1)C2` here?
Its value is 93.73%.

`CCn1ncnc1CN(CCOC)Cc1ccc(C)cc1` was tested. Which “Percent Effect” value did it give?
The value was -0.7993%.

`Cc1cc(C)n(CC(C)NC(=O)c2cc(C(C)C)on2)n1` (stereo unspecified) was tested. Which “Percent Effect” value did it give?
The value was -21.21%.

For `COCC(NC(=O)NCc1cccc(C#N)c1)c1ccco1` (stereo unspecified), which “Percent Effect” value is on record?
The value was -16.03%.

For `O=C(NCc1nnc2n1CCCCC2)N1CCC2(CCCCC2)C1`, which “Percent Effect” value is on record?
The value was -0.2574%.

With `Cc1nc(C(=O)N2CCCC(n3cncn3)C2)cs1` (stereo unspecified) as the molecule, how does the “Percent Effect” value read?
Its value is -4.147%.

For `CC(C)n1cc(CN(C)C[C@@H]2CCCN3CCCC[C@H]23)cn1`, which “Percent Effect” value is on record?
The value was 12.76%.

For `CNC(=O)COc1ccc(CNc2c(Cl)cccc2C#N)cc1`, which “Percent Effect” value is on record?
The value was -7.522%.

With `COCCN(Cc1nccs1)c1nc2c(s1)c(C)nn2C` as the molecule, how does the “Percent Effect” value read?
The value was -7.769%.

For `Cc1nc2c(C(=O)N[C@H]3C[C@H]4CN(C)CCN4C3)cccc2[nH]1`, which “Percent Effect” value is on record?
Its value is 8.866%.

For `O=C(CCO)N1C[C@H]2CC[C@@H]1CN(C1Cc3ccccc3C1)C2`, which “Percent Effect” value is on record?
Its value is 7.309%.

`COc1cccc(CNC[C@@]2(COc3cccnc3)C[C@@H](O)[C@@H](O)C2)c1.Cl.Cl` was tested. Which “Percent Effect” value did it give?
The value was -11.87%.

How did the “Percent Effect” value turn out when `Cn1cc(N2C(=O)CC[C@@H]3[C@H]2CCN3C(=O)c2cscn2)cn1.O=C(O)C(F)(F)F` was run?
Its value is -22.63%.

With `Cc1c(CN2CCCC2c2cncc(CN3CCCC3)n2)cnn1C` (stereo unspecified) as the molecule, how does the “Percent Effect” value read?
Its value is 74.36%.

`CC1(C(=O)N2CCC(n3cc(C4(O)CCCC4)nn3)CC2)CCCCC1` was tested. Which “Percent Effect” value did it give?
Its value is -2.498%.

With `O=C(c1cccnc1N1CCN(Cc2ccoc2)CC1)N1CCCCC1` as the molecule, how does the “Percent Effect” value read?
The value was 11.57%.

`CCCNc1ncc(CN2CCN(C)C(=O)C2C)cn1` (stereo unspecified) was tested. Which “Percent Effect” value did it give?
The value was -4.636%.

`CS(=O)(=O)N1CCO[C@@H]2CN(Cc3ccc(F)cc3)C[C@@H]2C1` was tested. Which “Percent Effect” value did it give?
The value was -1.129%.

How did the “Percent Effect” value turn out when `O=C1CC2(CCN(C(=O)c3cccc(Cl)c3)CC2)CN1` was run?
Its value is -6.217%.

With `Cc1cnc(NCC(C)(C)N2CCCCC2)nc1` as the molecule, how does the “Percent Effect” value read?
The value was 1.17%.

For `COCC(=O)N1CCC(c2nccn2CC2CC2)CC1`, which “Percent Effect” value is on record?
The value was -30.12%.

With `Cc1cccc(CN2CCN(c3nc(CO)cs3)CC2)c1` as the molecule, how does the “Percent Effect” value read?
The value was -5.528%.

`CC(NC(=O)CCNC(=O)c1ccoc1)c1ccccc1` (stereo unspecified) was tested. Which “Percent Effect” value did it give?
Its value is -1.423%.

How did the “Percent Effect” value turn out when `CCN1CC2(CCOCC2)c2cc(NS(=O)(=O)CC)ccc21.O=C(O)C(F)(F)F` was run?
Its value is 93.24%.

How did the “Percent Effect” value turn out when `Cc1cnn(CC2CCCN2C(=O)c2cn(-c3ccccc3)nc2C)c1` (stereo unspecified) was run?
Its value is -0.04653%.

With `CCN(C)S(=O)(=O)N1C[C@@H]2CC[C@H](C1)N(Cc1cscn1)C2=O` as the molecule, how does the “Percent Effect” value read?
Its value is -57.82%.

`Cn1nccc1C1CCN(Cc2cnn(-c3ccccc3)n2)CC1` was tested. Which “Percent Effect” value did it give?
The value was -1.945%.

For `CO[C@H]1CO[C@@]2(CCCN(C(=O)N(C)C)C2)C1`, which “Percent Effect” value is on record?
Its value is 112.3%.

How did the “Percent Effect” value turn out when `CN1CC(=O)N(c2cnn(C)c2)CC12CCN(C(=O)c1ccsc1)C2.O=C(O)C(F)(F)F` (stereo unspecified) was run?
The value was -13.31%.

For `c1ccc(O[C@H]2COCCN(CC3CC3)C2)cc1`, which “Percent Effect” value is on record?
Its value is -13.37%.

`CCCSCC(=O)N1C[C@H]2CC[C@@H]1CN(c1ncccn1)C2` was tested. Which “Percent Effect” value did it give?
The value was 28.59%.

For `CCN(Cc1ccc2c(c1)OCO2)S(=O)(=O)N(C)C(C)C`, which “Percent Effect” value is on record?
Its value is 112.9%.

Which “Percent Effect” value does the source give for `O=C(O)c1cncc(Cc2ccccc2F)c1` here?
Its value is 172.6%.

With `O=C(CN1C(=O)CCC1=O)NCc1cc(C2CC2)n(C2CCCC2)n1` as the molecule, how does the “Percent Effect” value read?
Its value is -8.442%.

For `CN(Cc1cccnc1)[C@@H]1CN(Cc2nccn2C)[C@@H]2CCCO[C@H]12.O=C(O)C(F)(F)F.O=C(O)C(F)(F)F.O=C(O)C(F)(F)F.O=C(O)C(F)(F)F`, which “Percent Effect” value is on record?
The value was 107.5%.

`CCC[C@@H]1CN(C(=O)c2c(F)ccc(OC)c2F)C[C@H]1C(=O)O` was tested. Which “Percent Effect” value did it give?
The value was -8.772%.

`Cc1cc(C)nc(CN(C)C(=O)C(c2cccnc2)N2CCCC2)c1` (stereo unspecified) was tested. Which “Percent Effect” value did it give?
The value was 24.45%.

Which “Percent Effect” value does the source give for `c1cnc(NCc2noc3c2CN(c2cnccn2)CC3)nc1` here?
The value was 99.25%.

With `O=S(=O)(c1ccc(F)cc1)N1CCCCC1c1cc[nH]n1` (stereo unspecified) as the molecule, how does the “Percent Effect” value read?
The value was 93.21%.

Which “Percent Effect” value does the source give for `CCCn1ncc(C(=O)N2CCN(C(=O)c3ccc[nH]3)CC2)c1C` here?
The value was 2.425%.

With `CC1(C)CN=C(N2CCN(CC3CCCO3)CC2)S1` (stereo unspecified) as the molecule, how does the “Percent Effect” value read?
The value was 67.12%.

For `CSc1cc2c(cc1NC(=O)NCC1CCOC1)OCCO2` (stereo unspecified), which “Percent Effect” value is on record?
Its value is 0.9768%.
